Assay [1] is described as follows: ATG_E_Box_CIS: Attagene CIS-FACTORIAL HepG2 Assay for human Enhancer Box (E-box) (AID 2282936). The note with it: HepG2 E-box cis-reporter transcription, actives raise or lower the signal. In short, it runs like this: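 In this cell-based setup, HepG2 cells bearing transfected promoter-driven reporter units were exposed to chemicals for 24 h; reporter transcripts were amplified, 6-FAM-labelled, cut with HpaI and sized by capillary electrophoresis.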

A short description of assay [2]: ATG_M_61_CIS: Attagene CIS-FACTORIAL HepG2 Assay for M61 Transcription Factor (Internal Marker) (AID 2282937). Conditions: HepG2 Attagene CIS-FACTORIAL M61 internal marker reporter; actives raise or lower the signal. In short, it runs like this: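 Transfect HepG2 with MRTUs; dose 24 h; isolate RNA; reverse-transcribe with DNase I treatment; PCR-amplify, FAM-label and cut with HpaI for 2 h at 37 C; resolve by CE. Bidirectional fitting against DMSO.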

Assay [3] is described as follows: ATG_EGR_CIS: Attagene CIS-FACTORIAL HepG2 Assay for human Early Growth Response 1 (EGR1) (AID 2282938). Conditions: HepG2 Attagene CIS-FACTORIAL EGR reporter mRNA; actives raise or lower the signal. In short, it runs like this:
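After a 24 h treatment of transiently transfected HepG2 cells, total RNA was reverse-transcribed and reporter sequences PCR-amplified, labelled and run on capillary electrophoresis. Reporters sit under cis-regulatory promoters sensing endogenous factors.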

Assay [4] in a line: ATG_M_19_CIS: Attagene CIS-FACTORIAL HepG2 Assay for M19 Transcription Factor (Internal Marker) (AID 2282939). Conditions: HepG2 Attagene CIS-FACTORIAL M19 internal marker reporter; actives raise or lower the signal. In short, it runs like this:
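Signals come from fluorescence of labelled reporter-specific PCR fragments resolved by capillary electrophoresis, following 24 h treatment of HepG2 cells transfected with cis-promoter reporter units; activity was fitted in both directions relative to DMSO.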

Assay [5] can be described thus: ATG_Ets_CIS: Attagene CIS-FACTORIAL HepG2 Assay for human Erythroblast Transformation Specific (ETS) (AID 2282941). Conditions: HepG2 ETS cis-reporter transcription, actives raise or lower the signal. The method in brief: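 RT-PCR/capillary electrophoresis fluorescence read-out of reporter mRNA; HepG2 transient multi-reporter transfection; 24 h compound exposure; gain or loss of signal fitted bidirectionally relative to DMSO.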

Assay [6] has as its target Hepatocyte nuclear factor 3-beta (Homo sapiens) (UniProt Q9Y261). Kind of assay: ATG_FoxA2_CIS: Attagene CIS-FACTORIAL HepG2 Assay for human Forkhead box A2 (FOXA2) (AID 2282942). The note with it: HepG2 cis-reporter transcription factor activity, 24 h; actives raise or lower the signal. The method in brief:
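24 h dosing of HepG2 bearing cis-reporter constructs; mRNA readout by RT-PCR/CE fluorescence; bidirectional fit, DMSO baseline.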

Assay [7] is described as follows: ATG_FoxO_CIS: Attagene CIS-FACTORIAL HepG2 Assay for human Forkhead box O (FoxO) (AID 2282943). Conditions: HepG2 Attagene cis-reporter, FoxO element, mRNA; actives raise or lower the signal. In short, it runs like this: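 Read-out: fluorescence of 6-FAM-labelled reporter cDNA fragments resolved by capillary electrophoresis. Transiently transfected HepG2 cells were dosed for 24 h; activity fitted in both directions relative to DMSO controls.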

Assay [8] is described as follows: ATG_GATA_CIS: Attagene CIS-FACTORIAL HepG2 Assay for human GATA Binding Protein (AID 2282944). Conditions: HepG2 GATA cis-element reporter, Attagene multiplex mRNA; actives raise or lower the signal. The method in brief:
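After transfecting HepG2 cells with multiple cis-regulated reporter units, chemicals are dosed for 24 h; isolated RNA undergoes RT-PCR and fluorescent labeling before capillary electrophoresis, with activity expressed against DMSO.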

A short description of assay [9]: ATG_GLI_CIS: Attagene CIS-FACTORIAL HepG2 Assay for human Zinc Finger Protein GLI1 (AID 2282945). Conditions: HepG2, Attagene cis-factorial reporter mRNA, GLI element; actives raise or lower the signal. The method in brief: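 Transiently transfected HepG2 cells report endogenous transcription factor activity via cis-element-driven reporter units. After 24 h compound exposure, reporter mRNA was measured by RT-PCR with capillary electrophoresis; bidirectional fitting against DMSO baseline.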

The nature of assay [10]: ATG_ISRE_CIS: Attagene CIS-FACTORIAL HepG2 Assay for human Interferon Regulatory Factor 1 (IRF1) binding to an Interferon-Stimulated Response Element (ISRE) (AID 2282948). Conditions: HepG2 ISRE cis-reporter (Attagene), mRNA transcription readout; actives raise or lower the signal. In short, it runs like this: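 Read-out: fluorescent RT-PCR products resolved by capillary electrophoresis, reporting endogenous transcription factor activity via ISRE-driven reporter mRNA in transfected HepG2 cells dosed for 24 h; gain or loss fitted relative to DMSO.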

A short description of assay [11]: ATG_M_06_CIS: Attagene CIS-FACTORIAL HepG2 Assay for M06 Transcription Factor (Internal Marker) (AID 2282950). Conditions: HepG2 Attagene CIS-FACTORIAL M06 internal marker reporter; actives raise or lower the signal. The method in brief: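 HepG2 liver cells, 24 h exposure. Reporter transcripts from transfected cis-element constructs quantified by RT-PCR/capillary electrophoresis fluorescence. Bidirectional curve fit against DMSO.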

In assay [12] the target is Hypoxia-inducible factor 1-alpha (Homo sapiens) (UniProt Q16665). Kind of assay: ATG_HIF1a_CIS: Attagene CIS-FACTORIAL HepG2 Assay for human Hypoxia Inducible Factor 1 (HIF1A) (AID 2282951). Conditions: HepG2 Attagene cis-factorial HIF1a reporter transcription; actives raise or lower the signal. In short, it runs like this: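 After 24 h chemical exposure of reporter-transfected HepG2 cells, reporter cDNA was PCR-amplified, labelled by 6-FAM primer extension (2 min 95 C, 20 s 68 C, 10 min 72 C), HpaI-cut (2 h, 37 C) and analysed by CE.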
Hypoxia-inducible factor 1-alpha (Homo sapiens), sequence (Q16665 whole entry, looked up): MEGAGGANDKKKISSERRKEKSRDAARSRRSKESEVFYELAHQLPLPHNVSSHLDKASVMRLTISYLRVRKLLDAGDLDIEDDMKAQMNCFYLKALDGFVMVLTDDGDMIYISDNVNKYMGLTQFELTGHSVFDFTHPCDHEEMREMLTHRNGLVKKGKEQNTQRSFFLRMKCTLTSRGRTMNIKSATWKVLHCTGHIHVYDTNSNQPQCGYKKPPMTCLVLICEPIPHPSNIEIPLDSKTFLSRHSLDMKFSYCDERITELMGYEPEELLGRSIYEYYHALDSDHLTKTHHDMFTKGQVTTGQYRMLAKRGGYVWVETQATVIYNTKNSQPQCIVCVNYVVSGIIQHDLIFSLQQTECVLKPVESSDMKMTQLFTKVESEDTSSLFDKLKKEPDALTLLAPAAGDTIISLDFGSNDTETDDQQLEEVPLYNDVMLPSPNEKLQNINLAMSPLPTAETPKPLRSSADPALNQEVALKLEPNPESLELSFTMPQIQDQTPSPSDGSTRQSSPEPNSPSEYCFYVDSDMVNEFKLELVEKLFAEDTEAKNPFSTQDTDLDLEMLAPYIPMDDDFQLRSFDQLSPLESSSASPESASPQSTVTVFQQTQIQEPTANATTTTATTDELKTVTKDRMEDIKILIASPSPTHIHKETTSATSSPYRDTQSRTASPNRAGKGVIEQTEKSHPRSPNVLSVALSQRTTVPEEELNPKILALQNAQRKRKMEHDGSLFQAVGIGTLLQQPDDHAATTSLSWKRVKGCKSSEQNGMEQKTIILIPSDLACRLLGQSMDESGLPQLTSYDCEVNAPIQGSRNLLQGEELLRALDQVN

The target of assay [13] is Hepatocyte nuclear factor 6 (Homo sapiens) (UniProt Q9UBC0). Kind of assay: ATG_HNF6_CIS: Attagene CIS-FACTORIAL HepG2 Assay for human Hepatocyte Nuclear Factor 6 (HNF6) (AID 2282952). The note with it: HepG2 Attagene cis-factorial HNF6 reporter transcription; actives raise or lower the signal. In short, it runs like this:
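Endogenous factor activity read in transiently transfected HepG2 via promoter-regulated reporter transcripts. RNA harvested 24 h post-dosing, reverse-transcribed, PCR-amplified, FAM-labelled, HpaI-digested and resolved by capillary electrophoresis; fitted in both directions against DMSO.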

The target in assay [14] is Heat shock factor protein 1 (Homo sapiens) (UniProt Q00613). Briefly: ATG_HSE_CIS: Attagene CIS-FACTORIAL HepG2 Assay for human Heat Shock Transcription Factor 1 (HSE) (AID 2282953). The note with it: HepG2 HSE cis-reporter, Attagene RNA transcription; actives raise or lower the signal. The method in brief: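 Endogenous transcription factor activity captured via cis-promoter reporter units transfected into HepG2; treatment lasted 24 h. Fluorescence intensity of reporter fragments analysed with bidirectional curve fitting, DMSO baseline.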
Heat shock factor protein 1 (Homo sapiens), sequence (Q00613 whole entry, looked up, the tested form may be a part): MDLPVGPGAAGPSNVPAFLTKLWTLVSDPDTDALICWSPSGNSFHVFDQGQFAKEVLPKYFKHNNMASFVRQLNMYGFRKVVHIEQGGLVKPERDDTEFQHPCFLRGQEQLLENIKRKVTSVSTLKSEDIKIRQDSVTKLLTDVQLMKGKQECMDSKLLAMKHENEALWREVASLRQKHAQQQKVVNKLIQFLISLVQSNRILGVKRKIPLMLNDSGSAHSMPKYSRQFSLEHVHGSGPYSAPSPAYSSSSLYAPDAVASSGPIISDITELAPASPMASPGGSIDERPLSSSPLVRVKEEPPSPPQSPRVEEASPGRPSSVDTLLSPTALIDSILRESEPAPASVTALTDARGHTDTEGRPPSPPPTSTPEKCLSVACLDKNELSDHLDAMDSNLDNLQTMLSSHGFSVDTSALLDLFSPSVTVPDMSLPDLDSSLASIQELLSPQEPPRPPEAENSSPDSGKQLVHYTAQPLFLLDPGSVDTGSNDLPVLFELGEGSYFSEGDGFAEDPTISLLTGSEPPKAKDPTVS

Assay [15] in a line: ATG_MRE_CIS: Attagene CIS-FACTORIAL HepG2 Assay for human Metal Responsive Element (MRE) (AID 2282954). Conditions: HepG2 MRE cis-reporter transcription, Attagene multiplex; actives raise or lower the signal. In short, it runs like this: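 Measured here is mRNA induction from an MRE cis-element reporter in HepG2 after 24 h, quantified by fluorescence of labelled RT-PCR products on capillary electrophoresis; gain- and loss-of-signal fits use DMSO as baseline.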

Assay [16] can be described thus: ATG_M_32_CIS: Attagene CIS-FACTORIAL HepG2 Assay for M32 Transcription Factor (Internal Marker) (AID 2282949).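 Note: background control marker of the multiplexed CIS panel rather than a real target.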 Conditions: HepG2 Attagene cis-factorial M32 reporter, mRNA; actives raise or lower the signal. In short, it runs like this:
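HepG2 transfectants (cis-regulated reporter transcription units) dosed 24 h. Reporter mRNA by RT-PCR plus CE, analysed as gain or loss relative to DMSO.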

Assay [17] in a line: ATG_PBREM_CIS: Attagene CIS-FACTORIAL HepG2 Assay for human Phenobarbital-responsive Enhancer Module (PBREM) (AID 2282955). Conditions: HepG2 PBREM cis-reporter, Attagene multiplexed transcription; actives raise or lower the signal. The method in brief: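 Measures endogenous factor action on a phenobarbital-responsive enhancer module. HepG2 transiently carrying cis reporters, 24 h treatment, mRNA read-out by RT-PCR plus capillary electrophoresis.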

Assay [18] deals with Bile acid receptor (Homo sapiens) (UniProt Q96RI1). Briefly: ATG_IR1_CIS: Attagene CIS-FACTORIAL HepG2 Assay for human Nuclear Receptor Subfamily 1 Group H Member 4 (NR1H4), IR1 submotif (AID 2282946). Conditions: IR1 reporter transcription, actives raise or lower the signal. The method in brief: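 Fluorescence of capillary-separated, HpaI-digested RT-PCR reporter products gave IR1-element mRNA induction in HepG2 cells 24 h after dosing. Endogenous transcription factors drove the cis-regulated reporters; activity was fitted bidirectionally against DMSO.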
Bile acid receptor (Homo sapiens), sequence (Q96RI1 whole entry, looked up): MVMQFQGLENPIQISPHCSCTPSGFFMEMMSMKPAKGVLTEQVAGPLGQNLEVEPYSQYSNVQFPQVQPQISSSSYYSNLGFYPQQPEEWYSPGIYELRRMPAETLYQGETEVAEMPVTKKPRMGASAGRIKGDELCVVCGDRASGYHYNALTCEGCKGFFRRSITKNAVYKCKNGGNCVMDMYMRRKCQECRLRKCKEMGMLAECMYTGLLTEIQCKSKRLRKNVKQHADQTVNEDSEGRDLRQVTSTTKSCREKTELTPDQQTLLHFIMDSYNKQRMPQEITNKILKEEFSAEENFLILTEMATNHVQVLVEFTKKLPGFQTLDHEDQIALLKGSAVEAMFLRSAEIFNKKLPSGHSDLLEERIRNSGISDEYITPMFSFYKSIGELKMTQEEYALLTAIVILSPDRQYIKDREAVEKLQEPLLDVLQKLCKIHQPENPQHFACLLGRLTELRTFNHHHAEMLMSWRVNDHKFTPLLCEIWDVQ

The nature of assay [19]: ATG_GRE_CIS: Attagene CIS-FACTORIAL HepG2 Assay for human Glucocorticoid Response Elements (GRE) (AID 2282947). The note with it: HepG2 GRE cis-reporter, Attagene multiplex mRNA; actives raise or lower the signal. In short, it runs like this: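 Fluorescence intensity of reporter-specific cDNA fragments, separated by capillary electrophoresis, provides the signal. Constructs carry cis-regulating promoters in transiently transfected HepG2 liver cells; 24 h incubation; fitting is bidirectional against DMSO.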

Calls of active or inactive are those of the source. Rule for the calls: active = hit-call score of the fitted dose curve at least 0.9, where 1 is the maximum; inactive = score below 0.9.

The AC50 is the midpoint of the concentration-response curve, whichever way the signal moves.

Hepatocyte nuclear factor 3-beta (Homo sapiens), sequence (Q9Y261 whole entry, looked up): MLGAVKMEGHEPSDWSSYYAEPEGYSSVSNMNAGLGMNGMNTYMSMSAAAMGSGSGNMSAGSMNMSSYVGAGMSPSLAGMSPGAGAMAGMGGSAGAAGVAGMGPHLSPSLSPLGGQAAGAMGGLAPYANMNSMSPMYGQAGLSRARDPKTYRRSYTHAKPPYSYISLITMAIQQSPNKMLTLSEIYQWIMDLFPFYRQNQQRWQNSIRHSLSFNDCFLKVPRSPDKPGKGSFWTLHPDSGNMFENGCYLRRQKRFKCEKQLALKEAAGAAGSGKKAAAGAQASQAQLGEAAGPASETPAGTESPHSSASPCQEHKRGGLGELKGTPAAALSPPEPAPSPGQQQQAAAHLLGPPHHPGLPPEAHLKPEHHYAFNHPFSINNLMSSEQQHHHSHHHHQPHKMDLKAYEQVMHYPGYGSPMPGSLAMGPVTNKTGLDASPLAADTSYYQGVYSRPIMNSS
Hepatocyte nuclear factor 6 (Homo sapiens), sequence (Q9UBC0 whole entry, looked up): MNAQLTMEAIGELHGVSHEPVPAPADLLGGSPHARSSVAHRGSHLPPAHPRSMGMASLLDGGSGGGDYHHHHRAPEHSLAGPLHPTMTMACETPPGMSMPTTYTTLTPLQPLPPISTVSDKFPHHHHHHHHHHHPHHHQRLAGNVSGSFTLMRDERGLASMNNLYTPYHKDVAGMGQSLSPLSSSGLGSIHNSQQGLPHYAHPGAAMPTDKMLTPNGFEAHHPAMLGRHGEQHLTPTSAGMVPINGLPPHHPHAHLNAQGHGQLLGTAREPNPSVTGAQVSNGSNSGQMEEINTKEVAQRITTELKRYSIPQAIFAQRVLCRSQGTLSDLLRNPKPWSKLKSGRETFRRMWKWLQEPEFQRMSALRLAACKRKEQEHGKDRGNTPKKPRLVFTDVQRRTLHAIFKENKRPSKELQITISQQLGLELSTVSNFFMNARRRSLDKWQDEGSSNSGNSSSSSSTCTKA

As for `CC1(CO)CN(c2ccccc2)NC1=O` (stereo unspecified), the outcome in assay [1], in assay [2], in assay [3], in [4], in [5] and in [6] was inactive. The call in [7], in [8], in assay [9], in assay [10], in assay [11] and in assay [12] was inactive. Also, the outcome in assay [13], in assay [14] and in assay [15] was inactive.

For `CSc1nc(NC2CC2)nc(NC(C)(C)C)n1`, the outcome in assay [1], in [2], in [3], in assay [4], in assay [6] and in assay [7] was inactive. In addition, the call in [8], in assay [9], in assay [10], in assay [16], in assay [11] and in [12] was inactive. The result in [13], in assay [14] and in assay [17] was inactive. Moreover, in [15], the AC50 was 65.7 µM (active).

As to `O=C(O)c1ccc([N+](=O)[O-])cc1`, the outcome in assay [1], in [2], in [3], in assay [4], in assay [6] and in assay [7] was inactive. For the same compound, the call in assay [8], in assay [9], in [18], in assay [19], in [10] and in assay [16] was inactive. Also, the outcome in assay [11], in [12], in assay [13], in assay [14], in assay [15] and in assay [17] was inactive.

`OC[C@H]1O[C@H](O[C@]2(CCl)O[C@H](CCl)[C@@H](O)[C@@H]2O)[C@H](O)[C@@H](O)[C@H]1Cl`: the result in assay [1], in [2], in assay [3], in [4], in [5] and in assay [6] was inactive. Besides, the compound was classed as inactive in assay [7], in assay [8], in assay [9], in assay [10], in [16] and in assay [12]. The call in assay [13], in assay [14] and in assay [15] was inactive.

For the compound `COC(C)CCO` (stereo unspecified), the result in assay [1], in assay [2], in [3], in assay [4], in assay [5] and in assay [6] was inactive. For the same compound, the result in assay [7], in assay [8], in assay [10], in [16], in assay [11] and in assay [12] was inactive. Also, the result in [13], in assay [14], in [15] and in [17] was inactive.

For the compound `CC1(C)C(=O)N(Br)C(=O)N1Cl`, the result in assay [1], in [2], in assay [3], in [4], in assay [6] and in assay [7] was inactive. Moreover, the outcome in [8], in assay [9], in assay [10], in assay [16], in assay [11] and in [12] was inactive. In addition, the call in assay [13], in assay [14] and in [15] was inactive.

With `CCCCCCCCCCCCN`, the result in assay [1], in assay [2], in assay [3], in assay [4], in assay [5] and in assay [6] was inactive. The compound was called inactive in [7], in [8], in assay [10], in assay [11], in assay [12] and in assay [13]. The compound was called inactive in assay [15] and in [17].

With `O=C(O)c1cccc([N+](=O)[O-])c1`, the result in [1], in assay [2], in [3], in assay [4], in assay [5] and in assay [6] was inactive. Besides, the result in assay [7], in assay [9], in assay [19], in [10], in assay [16] and in assay [11] was inactive. Moreover, the compound was called inactive in assay [12], in assay [13], in [14] and in [15].

As to `Nc1nc2ccc([N+](=O)[O-])cc2s1`, the outcome in [1], in assay [2], in assay [3], in [4], in [5] and in assay [6] was inactive. Further, the compound was called inactive in [7], in [9], in assay [16], in assay [11], in assay [12] and in [13]. The result in [14], in assay [15] and in assay [17] was inactive. For the same compound, the AC50 in assay [10] is 77.4 µM (active).

(Values after PubChem BioAssay (EPA / NIEHS).)
